Compounds with a hit are over-represented: about 4.1% of the library has one in this group of screens.
aSyn UTR inh – MLPCN primary screen, SNCA 5' untranslated region; alpha-synuclein 5'UTR reporter, inhibitor activity; inhibition, % (tested at 7.5 µM); actives 0.82% (n = 300,000); in the data active means inhibition above about 60%;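 further: H4 neuroglioblastoma cells stably carrying SNCA 5'UTR luciferase fusion; 0% = DMSO wells and 100% = positive control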
Jurkat NFkB inh – lowers PMA/ionomycin-induced NF-kB signal in Jurkat cells; PMA/ionomycin-induced NF-kB luciferase reporter, luminescence; inhibition, % at 4 µM; actives 0.53% (n = 330,000); AID 435003; in the data active means inhibition above about 50%
697 NFkB inh – lowers PMA/ionomycin-induced NF-kB signal in 697 B cells; inhibition, % at 4 µM; 697 B-cell NF-kB luciferase reporter, 16 h; actives 0.33% (n = 330,000); in the data active means inhibition above about 35%
Mdm2 MdmX PPI – human Mdm2/MdmX binding inhibition; O15151+Q00987; SaOS-2 split-luciferase Mdm2/MdmX complementation, luminescence; inhibition, % at 8 µM; actives 3% (n = 330,000);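 active means inhibition of at least 50% at 8 µM in the primary screen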
Target sequence (O15151 whole entry, looked up): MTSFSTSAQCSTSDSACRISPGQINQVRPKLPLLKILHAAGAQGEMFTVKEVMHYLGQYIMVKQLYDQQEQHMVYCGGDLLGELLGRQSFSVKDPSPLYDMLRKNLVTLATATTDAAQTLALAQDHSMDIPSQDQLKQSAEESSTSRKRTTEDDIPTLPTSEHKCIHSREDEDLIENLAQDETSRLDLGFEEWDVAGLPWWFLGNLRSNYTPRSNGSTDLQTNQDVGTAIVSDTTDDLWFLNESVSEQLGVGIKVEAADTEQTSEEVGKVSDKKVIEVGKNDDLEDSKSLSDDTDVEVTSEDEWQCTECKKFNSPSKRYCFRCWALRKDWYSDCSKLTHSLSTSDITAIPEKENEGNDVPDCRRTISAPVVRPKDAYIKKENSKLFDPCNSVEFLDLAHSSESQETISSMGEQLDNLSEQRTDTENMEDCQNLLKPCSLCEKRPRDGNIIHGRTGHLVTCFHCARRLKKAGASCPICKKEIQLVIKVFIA
Target sequence (Q00987 whole entry, looked up): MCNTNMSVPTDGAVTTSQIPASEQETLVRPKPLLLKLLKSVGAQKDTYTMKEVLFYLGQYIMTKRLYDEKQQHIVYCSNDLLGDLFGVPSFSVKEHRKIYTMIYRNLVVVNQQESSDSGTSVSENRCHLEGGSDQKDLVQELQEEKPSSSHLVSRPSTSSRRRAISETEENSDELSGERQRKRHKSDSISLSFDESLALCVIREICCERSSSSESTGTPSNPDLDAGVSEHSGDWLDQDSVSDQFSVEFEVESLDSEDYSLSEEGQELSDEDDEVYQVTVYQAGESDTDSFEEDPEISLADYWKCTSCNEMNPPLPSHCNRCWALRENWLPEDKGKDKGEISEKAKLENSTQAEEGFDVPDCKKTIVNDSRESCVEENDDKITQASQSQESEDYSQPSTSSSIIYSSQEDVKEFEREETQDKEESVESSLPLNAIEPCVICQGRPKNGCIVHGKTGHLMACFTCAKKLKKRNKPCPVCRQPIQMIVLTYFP
Gli-Sufu block – blocks Gli-Sufu signaling in a luciferase reporter; Sufu-KO-LIGHT fibroblasts, Gli luciferase reporter luminescence; inhibition, % at 5 µM; actives 0.74% (n = 340,000); AID 588413;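 active means inhibition above about 55%, limit read from the data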;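 further: 0% = DMSO-treated cells and 100% = wells with medium but no cells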
KLF5 inhibitor – kruppel-like factor 5 inhibition | actives 0.23% (n = 290,000) | inhibition, % at 5 µM | DLD-1 KLF5 promoter-luciferase reporter, luminescence;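 active means inhibition above a per-plate limit of that plate's mean compound inhibition plus 3 SD, cut at about 60% in these data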;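 further: 0% = DMSO wells and 100% = LY294002 at 200 µM; higher means less KLF5 promoter-driven luciferase light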
Mdm2 MdmX conf – confirmation of human Mdm2/MdmX interaction inhibitors | inhibition, % at 8 µM | Mdm2-MdmX binding, luminescent assay | actives 55% (n = 10,000) | shares compounds with Mdm2 MdmX PPI; in the data active means inhibition above about 40%
FLuc counter – counter-screen for Mdm2/MdmX inhibitors: full-length luciferase | shares compounds with Mdm2 MdmX PPI | SaOS-2 full-length luciferase counterscreen, luminescence | inhibition, % at 8 µM | actives 77% (n = 6,200) | AID 504607;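 active means mean inhibition at 8 µM reaching about 37%, which flags the compound as non-specific, limit read from the data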;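 further: p53-null SaOS-2 cells with luciferase driven by a doxycycline-inducible promoter; compound on cells about two nights before reading with doxycycline added after day one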
Numbers without * were called inactive; . = no result shown.

SMILES	aSyn UTR inh	Jurkat NFkB inh	697 NFkB inh	Mdm2 MdmX PPI	Gli-Sufu block	KLF5 inhibitor	Mdm2 MdmX conf	FLuc counter
Cc1ccc2nsnc2c1S(=O)(=O)N(Cc1cc2cccc(C)c2[nH]c1=O)CC1CCCO1 (stereo not given)	-18	16	33	57*	-6	-30	47*	85*
CC(/C=N\Nc1nnc2c(n1)[nH]c1c(C)cccc12)=C\c1ccco1	-60	-9	-17	91*	15	-46	40*	57*
CCOC(=O)C1(CCOc2ccccc2)CCN(Cc2ccc(OC)c(O)c2)CC1	3	1	-22	25	26	-12	.	.
O=C(N/N=C/c1ccc(Cl)c([N+](=O)[O-])c1)c1cc(-c2ccccc2)nc2ccccc12	9	9	5	100*	4	7	8	.
COc1ccc(C2=Nn3c(nnc3-c3ccncc3)SC2)cc1	8	8	-10	52*	-5	-14	55*	22
O=C(Nc1cccc(-n2cnnn2)c1)c1cccs1	13	-4	4	-5	-2	1	.	.
O=C(NCC(c1ccco1)N1CCCCC1)c1ccc(COc2ccccc2)cc1 (stereo not given)	-1	15	-39	39	25	.	.	.
CCSc1nnc(NC(=O)c2cnccn2)s1	-43	4	-7	15	-7	.	.	.
Cc1cc(NC(=O)C(C)C)ncc1NC(=O)c1ccccn1	-88	-36	-28	-13	-10	-88	.	.
COc1cccc(CN(C)C(=O)c2cc(-c3cccs3)nc3ccccc23)c1	-5	-10	17	58*	10	-27	43*	61*
COc1cc2oc(-c3ccc(O)cc3)cc(=O)c2c(OC)c1O	21	3	14	51*	16	-37	17	.
CCOc1cc(/C=N/NC(N)=O)cc(Br)c1OCc1ccccc1F	3	18	18	3	4	-10	.	.
C[C@@H](CN1C2=NC[C@H](Cc3ccc(O)cc3)N2C[C@H]1Cc1ccc(O)cc1)NC(=O)CCC1CCCCC1	16	8	4	24	14	-19	.	.
COc1ccc(-c2sc3ccc(N4CCOCC4)cc3c2C#CCO)cc1	.	28	-34	35	-7	.	.	.
Cc1cccc2sc(N(CCN3CCOCC3)C(=O)CCS(=O)(=O)c3ccccc3)nc12	-7	1	-11	69*	8	.	46*	68*
CCC1CCc2c(c3ccccc3[nH]c2=O)O1 (stereo not given)	0	0	1	20	-12	-10	.	.
COc1ccc(-n2c(C(C)(C)C)csc2=Nc2c(C)n(C)n(-c3ccccc3)c2=O)cc1	9	-13	10	11	-3	-13	.	.
CCc1sc(C(=O)Nc2nccs2)cc1C	-123	-103	-51	-135	-29	-172	.	.
O=C(Nc1nccs1)c1cc(-c2ccccn2)nc2c(Cl)cccc12	5	7	-29	78*	-4	0	25	.
COc1ccc(C(CNC(=O)c2cccc(S(=O)(=O)NCc3ccccc3)c2)N2CCOCC2)cc1 (stereo not given)	9	7	11	4	20	.	.	.
Cc1ccc(-c2ccc(=O)n(Cc3cccc(Br)c3)n2)cc1	0	9	2	33	-25	-28	.	.
OC(COc1ccc(CNCCc2ccccc2F)cc1)CN1CCCCC1 (stereo not given)	4	48	10	55*	11	-14	40*	54*
N/C(COc1cc(Cl)cc(Cl)c1)=N\O	0	-8	-18	16	2	-22	.	.
COc1cccc(NC(=O)CS(=O)(=O)Cc2nc(-c3ccc(C)cc3)oc2C)c1	45	7	-18	11	-10	-27	.	.
CCc1c(C)sc(NC(=O)Cc2ccccc2C)c1C(=O)N1CCOCC1	25	7	29	25	3	-2	.	.
SMILES	aSyn UTR inh	Jurkat NFkB inh	697 NFkB inh	Mdm2 MdmX PPI	Gli-Sufu block	KLF5 inhibitor	Mdm2 MdmX conf	FLuc counter
CCNc1nc(NC(C)C)nc(Oc2ccc(OCCOc3ccccc3)nn2)n1	20	-5	32	51*	43	9	11	.
Cc1cc(/C=N/n2cnnc2)c(C)n1-c1ccc(Cl)cc1	16	19	18	7	1	-2	.	.
O=S(=O)(NCc1ccccc1)c1ccc(-c2cnc(C3CC3)o2)cc1	8	34	-23	26	8	-20	.	.
O=C(Nc1cccc(-c2csc(Nc3cccc(C(F)(F)F)c3)n2)c1)c1cc([N+](=O)[O-])cc(C(F)(F)F)c1	-37	-5	-6	64*	24	.	5	.
CCN(CC)S(=O)(=O)c1cc(NC(=O)c2cc(-c3ccccn3)nc3ccccc23)ccc1C	17	9	-15	52*	17	-18	5	.
COc1ccccc1/C=N/Nc1cc(C)nc(N2CCOCC2)n1	-22	6	9	-7	4	-41	.	.
Cc1nc2sc(C(N)=O)c(N)c2c(C)c1CC(=O)c1ccccc1	-52	23	-3	58*	-59	-70	62*	31
Cc1cnn(-c2cc(N/N=C/c3ccc(F)cc3)ncn2)c1	-86	-27	-18	52*	-3	-1	42*	101*
CCCCN(CCCC)CCNC(=O)c1cn(CC)c2ccc(S(=O)(=O)N3CCc4ccccc4C3)cc2c1=O	-2	-6	-4	72*	45	5	24	.
CC(C)(C)CC(=O)Nc1nnc(C(F)(F)F)s1	-1	-96	-116	3	-10	-26	.	.
N/C(=N\OC(=O)CC1CCCCC1)c1ccc(Cl)cc1	-53	-12	-14	-9	-22	-23	.	.
O=c1c(Cl)cc(Cl)nn1-c1ccccc1	-27	-1	-15	55*	0	-4	28	.
O=C(N/N=C/c1cccnc1)c1cc(-c2ccc(Cl)cc2)nc2ccccc12	-30	4	-7	14	3	.	.	.
CN1c2ccccc2C(C)(C)C12C=Cc1cc(O)ccc1O2 (stereo not given)	-13	1	-64	36	49	-35	.	.

Assay outcomes from PubChem.
